Results on 8 compounds are retold here after PubChem BioAssay AID1345085 (National Center for Advancing Translational Sciences (NCATS), 2018).

Inconclusive results are not listed. The source made the active and inactive calls. The call rests on the fitted dose curve; in most records, active means well fitted cell-killing curve with a large enough effect; inconclusive means small, poorly fitted or top-dose-only effect, or effect the other way; inactive means no such curve, though single readings can be large or run the other way.
Potency means the concentration at half of the fitted maximal effect.

This assay relates to PA-1. As to the kind of experiment: Confirmatory qHTS for gynecologic anti-cancer compounds from libraries of approved drugs and bioactive compounds. Further: nearly all actives have a fitted effect of over 55% in size. To be noted: gynecologic cancer cell panel viability, ATPlite luminescence, 48 h; series mostly up to 57.6 µM. The method in brief:
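ATPlite luminescence read-out of cell viability; IC50 from 11-point 1:3 titrations, 57.5 uM to 0.977 nM, 48 h compound exposure at 37 C, 5% CO2. Cells seeded at 1,000/well 16 h before dosing.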
Background: Quantitative high-throughput screening tests each substance at several concentrations.
Take `CCNC(=O)C[C@@H]1N=C(c2ccc(Cl)cc2)c2cc(OC)ccc2-n2c(C)nnc21`: the Potency was 4320 nM (active).

Take `C[C@]12CC[C@H]3[C@@H](CCC4=CC(=O)CC[C@@H]43)[C@@H]1CC[C@@H]2OC(=O)CCc1ccccc1`: the Potency entry is “inactive”.

On to `C[C@H]1CCC/C=C/C2C[C@H](O)C[C@H]2[C@H](O)/C=C/C(=O)O1` (stereo partly drawn), for which the Potency was 172 nM (active).

As to `CCOc1ccccc1-n1c(C(C)N2CCN(C(=O)COc3ccc(Cl)cc3)CC2)nc2ccccc2c1=O` (stereo not drawn), the Potency is 13700 nM (active).

For the compound `O=C(O)Cc1ccccc1`, the Potency entry is “inactive”.

Turning to `C=C(C)[C@H]1Cc2c(ccc3c2O[C@@H]2COc4cc(OC)c(OC)cc4[C@@H]2C3=O)O1`, the Potency was 27.3 nM (active).

On to `C/C=C(/C)C(=O)O[C@H]1C(C)=C2[C@H]([C@@H]1OC(=O)CCCCCCC)[C@@](C)(OC(C)=O)C[C@H](OC(=O)CCC)[C@@]1(O)[C@H]2OC(=O)[C@@]1(C)O`, for which the Potency was 48.5 nM (active).

On to `Cc1sc2c(c1C)C(c1ccc(Cl)cc1)=NC(CC(=O)OC(C)(C)C)c1nnc(C)n1-2` (stereo not drawn), for which the Potency is 1530 nM (active).
